Assay outcomes from PubChem.
CYP2C9 inhib – blocks human cytochrome P450 2C9; CYP2C9 Supersomes, luciferin-H conversion, luminescence; inhibition, % at 5 µM; 20% of 96,000 active;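 active = blocking of liver enzyme CYP2C9 beyond about 50% at 5 µM, limit read from the data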
Target sequence (P11712 whole entry, looked up): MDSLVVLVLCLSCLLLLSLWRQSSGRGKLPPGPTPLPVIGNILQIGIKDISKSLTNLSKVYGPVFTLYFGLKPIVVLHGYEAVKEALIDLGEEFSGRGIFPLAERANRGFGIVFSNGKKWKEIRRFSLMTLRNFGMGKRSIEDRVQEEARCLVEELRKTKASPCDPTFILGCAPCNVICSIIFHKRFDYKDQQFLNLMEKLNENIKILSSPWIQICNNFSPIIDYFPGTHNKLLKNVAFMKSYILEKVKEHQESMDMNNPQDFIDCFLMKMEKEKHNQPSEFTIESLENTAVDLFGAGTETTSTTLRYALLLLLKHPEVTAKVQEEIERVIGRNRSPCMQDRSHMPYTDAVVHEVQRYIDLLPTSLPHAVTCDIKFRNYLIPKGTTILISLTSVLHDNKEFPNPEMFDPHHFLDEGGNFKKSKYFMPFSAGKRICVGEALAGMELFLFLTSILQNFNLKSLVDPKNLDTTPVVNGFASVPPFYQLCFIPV
Measles CPE – protection of cells from measles virus | Measles virus-infected cells, CPE protection, absorbance | AID 841 | protection (pct of control), % at 4 µM | 1.5% of 140,000 active; in the data active = protection mostly above about 24%, no sharp cut-off; inactive = mostly below about 26%
CYP2C9 act – increases human cytochrome P450 2C9 activity; P11712; recombinant CYP2C9, luciferin-H conversion, luminescence; hits give high values; factor 1 = untreated enzyme, 0 = blocked; activation factor at 5 µM; 1.4% of 96,000 active; AID 1024;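 active = activation factor of 2 or more for CYP2C9 at a 5 µM dose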
CYP2C19 activ – increases human CYP2C19 enzyme activity; activation factor at 5 µM; 96,000 tested, under 10 active; recombinant CYP2C19, luciferin-H EGE luminescence; hits give high values; 0 = fully inhibited enzyme, 1 = untreated enzyme;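 active = activation factor of at least 2 at 5 µM in the primary screen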
CYP2C19 inh – blocks human cytochrome P450 2C19; CYP2C19 Supersomes, luciferin-H EGE luminescence, 30 min; 21% of 96,000 active; inhibition, % at 5 µM; P33261; AID 778;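 active = CYP2C19 inhibition above a set limit at 5 µM in the primary screen, cut at about 50% in these data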
A number is an active result; - = inactive; . = not tested or not shown. Rows were chosen to be rich in hits. Some 22% of all compounds tested hit in one or more screens of this group.

SMILES | CYP2C9 inhib | Measles CPE | CYP2C9 act | CYP2C19 activ | CYP2C19 inh
CCN(CC)CCNC(=O)CS(=O)Cc1nc(-c2ccc(C)cc2)oc1C (stereo not drawn) | - | - | - | - | -
Cn1c(CNc2ccc(Cl)cc2)nc2ccccc21 | 84 | - | - | - | 98
CCCCOCCCNc1ncnc2c1[nH]c1ccccc12 | 65.8 | - | - | - | 52.2
CCCCN(CC)c1nc(N)c2c(N)nc(OCC)cc2c1C#N | - | - | - | - | -
Cc1ccc(SCC(=O)NCCC2=CCCCC2)cc1 | 50.6 | - | - | - | 60.0
COC(=O)Nc1nnc(-c2ccncc2)s1 | - | - | - | - | -
COC(=O)c1ccc(S(=O)(=O)NCc2cccc(OC)c2)n1C | - | - | - | - | 60.4
CCC(=O)Nc1ccc(S(=O)(=O)Nc2cccnc2)cc1 | - | - | - | - | -
O=C(CC(NS(=O)(=O)c1ccc(Cl)cc1)c1ccco1)NCc1ccco1 (stereo not drawn) | - | - | - | - | 61
CC1(C)Cc2c(c(-c3ccccc3)[nH]c(=O)c2C#N)CO1 | - | - | - | - | 55.0
Cc1ccc(NC(=O)CCC(=O)N/N=C/c2cccs2)cc1C | . | - | . | . | .
CN(c1ccccc1)c1nc(-n2ccnc2)nc(-n2ccnc2)n1 | - | - | - | - | 79
O=C(NC(C(=O)N/N=C/c1ccccc1)c1n[nH]c(=O)c2ccccc12)c1ccccc1 (stereo not drawn) | 51.9 | - | - | - | -
O=C(CCNc1ccc(Cl)c(C(F)(F)F)c1)c1ccco1 | - | - | - | - | 76
CCOC(=O)c1c(-c2cccs2)csc1NC(=O)c1ccncc1 | - | - | - | - | -
CN(CC(N)=O)S(=O)(=O)c1ccc(F)cc1 | - | - | - | - | -
O=S(=O)(c1ccc(Oc2ccc(S(=O)(=O)N3CCOCC3)cc2)cc1)N1CCOCC1 | - | - | - | - | -
O=C(Nc1nc2ccc(Oc3ccccc3)cc2s1)c1cc([N+](=O)[O-])ccc1N1CCOCC1 | . | - | . | . | .
COc1cccc(N2CC(C)Cn3c2nc2c3c(=O)n(CCN3CCOCC3)c(=O)n2C)c1 (stereo not drawn) | - | - | - | - | -
CC(C)C[C@H](NC(=O)OC(C)(C)C)c1nnc(SCc2ccccc2)o1 | 65 | - | - | - | 74
Cc1ccc(C)c(-n2nnnc2SCC(=O)NCCC2=CCCCC2)c1 | - | - | - | - | 75.9
CCC(c1nnnn1Cc1ccco1)N(Cc1ccccc1OC)Cc1cc2cc(C)ccc2[nH]c1=O (stereo not drawn) | 51 | - | - | - | -
COC(=O)CC/C(O)=C1\C(=O)CC(C)(C)CC1=Nc1ccccc1OC | - | - | - | - | -
Cc1ccsc1C(=O)NNC(=O)C1CC=CCC1C(=O)O (stereo not drawn) | . | - | . | . | .
COc1ccccc1Oc1ccc2c(c1)C(=O)N(c1cccc(O)c1)C2=O | - | - | - | - | -
SMILES | CYP2C9 inhib | Measles CPE | CYP2C9 act | CYP2C19 activ | CYP2C19 inh
COc1ccc(NC(=O)c2ccccc2NC(=O)COc2ccccc2)cc1 | 51.7 | - | - | - | -
CC(NC(=O)Cc1cccs1)C(c1cccs1)N1CCN(c2ccccc2F)CC1 (stereo not drawn) | 54 | - | - | - | -
COc1ccc(NC(=O)CCCn2c(=O)c3sccc3n(Cc3cccc(C)c3)c2=O)cc1 | . | - | . | . | .
O=C(CSc1nnc(C2COc3ccccc3O2)o1)N1CCCCC1 (stereo not drawn) | - | - | - | - | -
C=CCn1c(COc2cccc3ccc(C)nc23)nnc1SCC(=O)OC | - | - | - | - | -
CCn1c(CNc2ccc(F)cc2)nnc1SCC(=O)N1CCCc2ccccc21 | - | - | - | - | 63.0
COc1cc(OC)cc(C(=O)N[C@H](C(=O)Nc2ccccc2N2CCOCC2)C(C)C)c1 | - | - | - | - | -
COc1ccc(Cl)cc1NS(=O)(=O)c1cc(Cl)ccc1OC | - | - | - | - | -
CCNc1nc(Oc2ccc(Cl)cc2Cl)cc(C(F)(F)F)n1 | 63 | - | - | - | -
Nc1ccc(-c2ccc(N)cc2C(F)(F)F)c(C(F)(F)F)c1 | 60 | - | - | - | 79
CC(C)Cc1csc(NC(=O)c2ccc(F)cc2)c1C(=O)O | . | - | . | . | .
CCc1ccc(OCc2nc(-c3ccccn3)no2)c(Br)c1 | 73.9 | - | - | - | 94.8
CNc1oc(Cc2ccccc2)nc1S(=O)(=O)c1ccc(Cl)cc1 | - | - | - | - | -
Cn1c(SCC(=O)N2CCOCC2)nc2sc3c(c2c1=O)CCCC3 | 87.8 | 38.3 | - | - | 59.8
CN1CCN(CC(=O)Nc2ccc(Oc3ccccc3)cc2)CC1 | - | - | - | - | -
COc1nc(-c2ccccc2)c2c(c1C#N)CC(C)(C)OC2 | - | - | - | - | 78.2
COC(=O)c1cccc(NC(=O)c2nn(C)c(=O)c3ccccc23)c1 | 55 | - | - | - | -
Cc1ccc(C2C(C#N)=C(N)SC(N)=C2C#N)c(C)c1 | - | - | - | - | 54
NS(=O)(=O)c1ccc(NCc2cc(Cl)ccc2OCc2ccc(F)cc2)cc1 | . | - | . | . | .
Cc1ncc(S(=O)(=O)c2ccccc2)c(-c2ccccc2Cl)n1 | - | - | - | - | 61.5
Cc1ccc(-c2nc(-c3ccccc3)no2)c(Cl)c1 | - | - | - | - | -
O=C(NCc1ccccc1)C(c1ccc(F)cc1)N(Cc1ccco1)C(=O)c1ccccn1 (stereo not drawn) | - | - | - | - | 61.5
CCN(CC)S(=O)(=O)c1ccc2c(c1)nc(SCC(=O)N1CCCCCC1)n2-c1ccc(OC)cc1 | 81 | - | - | - | -
COc1ccc(NC(=O)Cn2nnc(-c3ccccc3F)n2)cc1 | - | 49 | - | - | -
COc1ccc(CN2C(=O)C3C4C=CC(C4)C3C2=O)cc1 (stereo not drawn) | - | - | - | - | -
SMILES | CYP2C9 inhib | Measles CPE | CYP2C9 act | CYP2C19 activ | CYP2C19 inh
Cc1cc(NC(=O)/C(C#N)=C/c2ccc(-c3ccc(SC(F)F)cc3)o2)n(-c2ccccc2)n1 | . | - | . | . | .
Cc1nnc(NC(=O)Cc2cccs2)s1 | - | - | - | - | -
COc1ccccc1N1CCN(C(c2ccc(F)cc2)c2nnnn2C(C)C)CC1 (stereo not drawn) | - | - | - | - | 51.7
Oc1ccccc1N1CCN(c2ncccn2)CC1 | 86 | - | - | - | 84
NC(=O)CC[C@@H]1NC(=O)[C@H](Cc2ccc(O)cc2)NC(=O)c2cc([N+](=O)[O-])cc(F)c2OCC[C@@H](C(N)=O)NC1=O | . | 31 | . | . | .
Cc1cc(C)n(Cc2ccc(Cl)cc2Cl)c(=O)c1S(=O)(=O)c1ccccc1 | 92 | - | - | - | -
CCc1nn(-c2ccccc2)c(N)c1C#N | . | - | . | . | .
O=C(Nc1ccc(-c2nnc(-c3ccco3)o2)cc1)C(c1ccccc1)c1ccccc1 | 72 | - | - | - | -
COc1ccc(OC)c(/C=C/C(=O)OCC(=O)Nc2cccc(Oc3ccccc3)c2)c1 | . | - | . | . | .
O=C(CSc1nccc(=O)[nH]1)N1CCCc2ccccc21 | - | - | - | - | -
O=C(CNC(=O)C1CCCCC1)Nc1cc(Cl)cc(Cl)c1 | - | - | - | - | 61
O=C(NCCCc1ccccc1)c1ccccc1O | 90 | - | - | - | 97
CCOC(=O)c1[nH]c(C)c(C(=O)Nc2ccc(C)cc2C)c1C | - | - | - | - | -
COc1ccc(NS(=O)(=O)c2ccc(Br)s2)cc1OC | 87 | - | - | - | 99
Cc1cccc(-n2c3nc(=O)[nH]c(=O)c-3cc3c(C)nn(-c4ccccc4)c32)c1 | . | - | . | . | .
Cc1ccc(S(=O)(=O)NCc2ccc(C(=O)N3CCCC3)cc2)cc1 | . | - | . | . | .
